From ChEMBL document CHEMBL2218924, “A broad activity screen in support of a chemogenomic map for kinase signalling research and drug discovery” (Biochem J, 2013)

Legend:
[1] = target: T1, Dual specificity mitogen-activated protein kinase kinase 6 (Homo sapiens) (UniProt P52564); conditions: at 1 µM
T1 sequence (whole entry): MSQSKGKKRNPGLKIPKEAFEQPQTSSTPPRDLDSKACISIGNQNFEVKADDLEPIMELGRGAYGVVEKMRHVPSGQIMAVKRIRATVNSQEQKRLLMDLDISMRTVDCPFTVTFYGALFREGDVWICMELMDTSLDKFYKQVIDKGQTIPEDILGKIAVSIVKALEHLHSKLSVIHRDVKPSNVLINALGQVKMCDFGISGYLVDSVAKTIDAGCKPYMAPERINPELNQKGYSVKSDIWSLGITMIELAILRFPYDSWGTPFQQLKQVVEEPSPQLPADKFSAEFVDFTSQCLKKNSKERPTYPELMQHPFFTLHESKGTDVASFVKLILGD

[2] = target: T1, Dual specificity mitogen-activated protein kinase kinase 6 (Homo sapiens); conditions: at 10 µM
[3] = target: T2, Dual specificity mitogen-activated protein kinase kinase 7 (Homo sapiens) (UniProt O14733); conditions: at 1 µM
T2 sequence (whole entry): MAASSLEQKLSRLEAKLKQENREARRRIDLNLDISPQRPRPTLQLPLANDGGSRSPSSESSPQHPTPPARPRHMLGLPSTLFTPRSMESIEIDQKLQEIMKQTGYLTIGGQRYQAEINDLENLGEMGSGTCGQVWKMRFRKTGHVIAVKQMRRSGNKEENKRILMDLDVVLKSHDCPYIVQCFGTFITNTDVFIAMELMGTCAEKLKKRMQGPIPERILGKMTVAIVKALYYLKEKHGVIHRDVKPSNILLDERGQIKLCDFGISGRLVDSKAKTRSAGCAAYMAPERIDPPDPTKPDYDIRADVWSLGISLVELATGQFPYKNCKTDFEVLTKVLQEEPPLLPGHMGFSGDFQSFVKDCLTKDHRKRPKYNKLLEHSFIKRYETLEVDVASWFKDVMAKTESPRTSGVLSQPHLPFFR

[4] = target: T2, Dual specificity mitogen-activated protein kinase kinase 7 (Homo sapiens); conditions: at 10 µM
[5] = target: Myosin light chain kinase, smooth muscle (Homo sapiens) (UniProt Q15746); conditions: at 1 µM
Myosin light chain kinase, smooth muscle (Homo sapiens), sequence (Q15746 whole entry): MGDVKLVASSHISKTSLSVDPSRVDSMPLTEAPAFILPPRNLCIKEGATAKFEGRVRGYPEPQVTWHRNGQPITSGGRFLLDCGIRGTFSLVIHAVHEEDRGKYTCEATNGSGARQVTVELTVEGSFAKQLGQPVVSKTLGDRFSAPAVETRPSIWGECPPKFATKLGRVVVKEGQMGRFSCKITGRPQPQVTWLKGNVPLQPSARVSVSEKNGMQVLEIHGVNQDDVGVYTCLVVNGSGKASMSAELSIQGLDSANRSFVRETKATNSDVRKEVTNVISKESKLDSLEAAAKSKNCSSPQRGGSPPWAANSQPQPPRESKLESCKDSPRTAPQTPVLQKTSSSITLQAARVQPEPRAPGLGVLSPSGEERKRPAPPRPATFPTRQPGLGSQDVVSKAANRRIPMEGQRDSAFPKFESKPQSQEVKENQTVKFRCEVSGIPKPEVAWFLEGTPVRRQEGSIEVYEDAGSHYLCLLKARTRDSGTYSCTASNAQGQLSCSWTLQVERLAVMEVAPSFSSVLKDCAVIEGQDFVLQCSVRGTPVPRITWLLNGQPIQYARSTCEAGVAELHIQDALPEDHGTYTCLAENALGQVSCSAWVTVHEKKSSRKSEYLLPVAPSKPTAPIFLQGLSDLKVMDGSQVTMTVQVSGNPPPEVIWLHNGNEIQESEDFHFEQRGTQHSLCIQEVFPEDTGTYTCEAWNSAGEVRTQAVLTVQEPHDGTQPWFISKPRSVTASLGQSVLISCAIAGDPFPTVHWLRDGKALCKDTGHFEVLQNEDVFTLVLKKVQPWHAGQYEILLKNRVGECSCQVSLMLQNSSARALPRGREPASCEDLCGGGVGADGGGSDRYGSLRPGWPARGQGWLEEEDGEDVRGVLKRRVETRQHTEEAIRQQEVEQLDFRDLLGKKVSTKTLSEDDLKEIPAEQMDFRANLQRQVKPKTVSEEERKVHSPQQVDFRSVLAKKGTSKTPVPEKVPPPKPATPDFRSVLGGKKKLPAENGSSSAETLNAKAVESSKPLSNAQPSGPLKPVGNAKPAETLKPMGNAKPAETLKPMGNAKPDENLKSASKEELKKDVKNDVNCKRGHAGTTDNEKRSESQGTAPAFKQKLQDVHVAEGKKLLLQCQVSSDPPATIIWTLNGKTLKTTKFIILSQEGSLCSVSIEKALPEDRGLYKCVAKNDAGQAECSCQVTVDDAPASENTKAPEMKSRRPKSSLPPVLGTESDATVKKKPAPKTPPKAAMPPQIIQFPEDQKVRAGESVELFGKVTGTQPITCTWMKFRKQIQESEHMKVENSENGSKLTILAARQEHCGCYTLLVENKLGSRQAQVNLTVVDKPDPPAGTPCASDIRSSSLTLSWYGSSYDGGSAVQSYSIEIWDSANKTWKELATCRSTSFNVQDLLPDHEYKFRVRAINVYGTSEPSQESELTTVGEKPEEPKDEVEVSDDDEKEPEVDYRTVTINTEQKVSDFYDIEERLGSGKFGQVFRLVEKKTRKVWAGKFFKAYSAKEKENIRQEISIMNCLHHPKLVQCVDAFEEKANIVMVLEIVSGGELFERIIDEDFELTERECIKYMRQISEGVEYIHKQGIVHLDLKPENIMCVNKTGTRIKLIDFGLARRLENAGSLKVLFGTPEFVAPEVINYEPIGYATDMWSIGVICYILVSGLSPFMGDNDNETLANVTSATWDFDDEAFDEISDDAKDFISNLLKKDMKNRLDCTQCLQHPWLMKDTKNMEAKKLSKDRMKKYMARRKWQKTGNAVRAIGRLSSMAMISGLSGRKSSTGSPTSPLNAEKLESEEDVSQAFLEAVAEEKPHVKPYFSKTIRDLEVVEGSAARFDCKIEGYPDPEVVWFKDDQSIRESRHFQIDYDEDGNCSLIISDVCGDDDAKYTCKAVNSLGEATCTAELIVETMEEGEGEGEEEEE

[6] = target: Myosin light chain kinase, smooth muscle (Homo sapiens) (UniProt Q15746); conditions: at 10 µM
[7] = target: Mitogen-activated protein kinase kinase kinase 9 (Homo sapiens) (UniProt P80192); conditions: at 1 µM
Mitogen-activated protein kinase kinase kinase 9 (Homo sapiens), sequence (P80192 whole entry, looked up): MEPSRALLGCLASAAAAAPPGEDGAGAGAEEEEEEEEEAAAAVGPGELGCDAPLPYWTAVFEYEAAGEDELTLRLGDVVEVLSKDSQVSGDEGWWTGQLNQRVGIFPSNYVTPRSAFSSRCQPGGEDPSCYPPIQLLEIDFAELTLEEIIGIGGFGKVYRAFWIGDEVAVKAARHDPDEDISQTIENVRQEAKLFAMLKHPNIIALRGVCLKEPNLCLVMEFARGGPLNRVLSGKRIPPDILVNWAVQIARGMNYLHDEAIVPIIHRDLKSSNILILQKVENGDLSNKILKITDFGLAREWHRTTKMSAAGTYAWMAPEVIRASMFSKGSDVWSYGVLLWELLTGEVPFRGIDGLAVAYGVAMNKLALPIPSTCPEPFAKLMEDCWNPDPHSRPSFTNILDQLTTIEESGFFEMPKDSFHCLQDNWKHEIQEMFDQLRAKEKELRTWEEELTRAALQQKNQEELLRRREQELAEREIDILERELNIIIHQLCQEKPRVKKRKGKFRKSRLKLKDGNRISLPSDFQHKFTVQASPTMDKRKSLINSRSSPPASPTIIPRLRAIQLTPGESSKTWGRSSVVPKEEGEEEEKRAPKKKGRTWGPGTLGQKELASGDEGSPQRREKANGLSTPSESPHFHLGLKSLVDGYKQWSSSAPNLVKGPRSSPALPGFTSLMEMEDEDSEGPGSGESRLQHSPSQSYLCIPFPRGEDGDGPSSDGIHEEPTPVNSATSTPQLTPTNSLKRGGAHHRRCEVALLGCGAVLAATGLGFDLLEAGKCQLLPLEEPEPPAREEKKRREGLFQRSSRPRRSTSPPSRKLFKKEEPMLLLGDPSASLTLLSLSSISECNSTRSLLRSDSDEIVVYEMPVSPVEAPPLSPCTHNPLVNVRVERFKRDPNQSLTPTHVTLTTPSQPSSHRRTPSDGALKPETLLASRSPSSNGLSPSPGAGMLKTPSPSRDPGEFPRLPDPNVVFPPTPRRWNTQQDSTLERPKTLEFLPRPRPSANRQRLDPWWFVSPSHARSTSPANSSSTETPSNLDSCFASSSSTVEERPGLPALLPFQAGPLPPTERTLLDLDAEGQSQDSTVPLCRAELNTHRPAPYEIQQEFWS

[8] = target: Mitogen-activated protein kinase kinase kinase 9 (Homo sapiens) (UniProt P80192); conditions: at 10 µM
[9] = target: Serine/threonine-protein kinase MRCK beta (Homo sapiens) (UniProt Q9Y5S2); conditions: at 1 µM
[10] = target: Serine/threonine-protein kinase MRCK beta (Homo sapiens) (UniProt Q9Y5S2); conditions: at 10 µM
[11] = target: Ribosomal protein S6 kinase alpha-4 (Homo sapiens) (UniProt O75676); conditions: at 1 µM
Ribosomal protein S6 kinase alpha-4 (Homo sapiens), sequence (O75676 whole entry, looked up): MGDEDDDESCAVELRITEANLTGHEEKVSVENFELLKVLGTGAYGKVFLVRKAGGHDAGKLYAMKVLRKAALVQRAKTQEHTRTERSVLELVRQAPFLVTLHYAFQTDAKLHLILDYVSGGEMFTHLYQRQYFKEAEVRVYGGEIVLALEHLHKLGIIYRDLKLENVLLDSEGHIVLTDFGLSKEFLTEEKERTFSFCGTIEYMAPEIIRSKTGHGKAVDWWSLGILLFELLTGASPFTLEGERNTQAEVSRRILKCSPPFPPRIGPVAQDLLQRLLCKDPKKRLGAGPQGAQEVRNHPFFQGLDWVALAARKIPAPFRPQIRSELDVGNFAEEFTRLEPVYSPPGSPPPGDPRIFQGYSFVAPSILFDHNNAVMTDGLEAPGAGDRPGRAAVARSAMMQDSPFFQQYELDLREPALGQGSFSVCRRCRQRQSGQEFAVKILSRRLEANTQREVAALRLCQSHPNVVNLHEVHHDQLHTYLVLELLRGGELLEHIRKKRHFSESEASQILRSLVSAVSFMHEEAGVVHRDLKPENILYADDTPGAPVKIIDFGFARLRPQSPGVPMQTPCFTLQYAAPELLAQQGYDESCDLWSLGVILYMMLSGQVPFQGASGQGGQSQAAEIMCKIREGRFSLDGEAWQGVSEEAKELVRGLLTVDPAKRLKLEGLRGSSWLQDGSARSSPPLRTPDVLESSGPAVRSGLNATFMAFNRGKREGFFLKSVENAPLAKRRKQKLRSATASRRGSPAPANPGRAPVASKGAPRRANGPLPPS

[12] = target: Ribosomal protein S6 kinase alpha-4 (Homo sapiens) (UniProt O75676); conditions: at 10 µM
[13] = target: SRSF protein kinase 3 (Homo sapiens) (UniProt Q9UPE1); conditions: at 1 µM
[14] = target: SRSF protein kinase 3 (Homo sapiens) (UniProt Q9UPE1); conditions: at 10 µM
[15] = target: T3, Serine/threonine-protein kinase 4 (Homo sapiens) (UniProt Q13043); conditions: at 1 µM
T3 sequence (whole entry): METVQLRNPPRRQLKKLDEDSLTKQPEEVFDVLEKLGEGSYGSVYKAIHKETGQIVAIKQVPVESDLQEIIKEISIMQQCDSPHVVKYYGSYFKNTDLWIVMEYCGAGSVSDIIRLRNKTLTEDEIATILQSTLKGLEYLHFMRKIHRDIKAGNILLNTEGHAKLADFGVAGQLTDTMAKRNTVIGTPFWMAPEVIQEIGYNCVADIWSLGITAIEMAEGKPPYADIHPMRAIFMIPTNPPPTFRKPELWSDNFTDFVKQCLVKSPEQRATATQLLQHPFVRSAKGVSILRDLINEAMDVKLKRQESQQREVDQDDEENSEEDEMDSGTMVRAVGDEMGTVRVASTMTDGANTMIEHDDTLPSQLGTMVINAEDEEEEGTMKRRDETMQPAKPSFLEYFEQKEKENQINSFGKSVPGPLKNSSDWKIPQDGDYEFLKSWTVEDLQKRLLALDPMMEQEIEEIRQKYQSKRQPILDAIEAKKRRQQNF

[16] = target: T3, Serine/threonine-protein kinase 4 (Homo sapiens); conditions: at 10 µM
[17] = target: Serine/threonine-protein kinase MRCK alpha (Homo sapiens) (UniProt Q5VT25); conditions: at 1 µM
[18] = target: Serine/threonine-protein kinase MRCK alpha (Homo sapiens) (UniProt Q5VT25); conditions: at 10 µM
[19] = target: Ribosomal protein S6 kinase alpha-5 (Homo sapiens) (UniProt O75582); conditions: at 1 µM
Ribosomal protein S6 kinase alpha-5 (Homo sapiens), sequence (O75582 whole entry, looked up): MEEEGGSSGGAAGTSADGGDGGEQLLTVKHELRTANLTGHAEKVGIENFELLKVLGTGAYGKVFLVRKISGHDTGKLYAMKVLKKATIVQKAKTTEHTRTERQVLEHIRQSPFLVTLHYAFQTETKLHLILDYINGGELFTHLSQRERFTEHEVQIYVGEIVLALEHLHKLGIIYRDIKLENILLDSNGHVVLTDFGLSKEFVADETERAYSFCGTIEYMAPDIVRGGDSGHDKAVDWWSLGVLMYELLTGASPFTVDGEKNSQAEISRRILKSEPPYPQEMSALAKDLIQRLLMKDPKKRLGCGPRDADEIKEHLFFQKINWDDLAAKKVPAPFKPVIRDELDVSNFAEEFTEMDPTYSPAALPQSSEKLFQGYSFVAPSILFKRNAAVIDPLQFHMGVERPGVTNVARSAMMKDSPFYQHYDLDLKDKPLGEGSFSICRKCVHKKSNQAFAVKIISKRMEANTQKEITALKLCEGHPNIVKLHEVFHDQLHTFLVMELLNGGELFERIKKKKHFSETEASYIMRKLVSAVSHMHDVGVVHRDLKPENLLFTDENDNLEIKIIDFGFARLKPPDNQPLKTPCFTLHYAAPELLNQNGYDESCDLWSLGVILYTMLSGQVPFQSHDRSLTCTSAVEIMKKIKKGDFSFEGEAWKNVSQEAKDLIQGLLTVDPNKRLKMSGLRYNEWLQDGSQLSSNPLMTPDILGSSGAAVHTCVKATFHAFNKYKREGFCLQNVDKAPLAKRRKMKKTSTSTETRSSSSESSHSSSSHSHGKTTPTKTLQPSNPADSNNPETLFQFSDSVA

[20] = target: Ribosomal protein S6 kinase alpha-5 (Homo sapiens) (UniProt O75582); conditions: at 10 µM

SMILES	residual activity [1] [%]	residual activity [2] [%]	residual activity [3] [%]	residual activity [4] [%]	residual activity [5] [%]	residual activity [6] [%]	residual activity [7] [%]	residual activity [8] [%]	residual activity [9] [%]	residual activity [10] [%]	residual activity [11] [%]	residual activity [12] [%]	residual activity [13] [%]	residual activity [14] [%]	residual activity [15] [%]	residual activity [16] [%]	residual activity [17] [%]	residual activity [18] [%]	residual activity [19] [%]	residual activity [20] [%]
c1ccc2c(-c3ccncc3)c[nH]c2c1	77	93	101	94	72	66	74	60	94	60	80	54	102	80	89	97	–	–	–	–
CCN(CC)C(=O)c1ccc(Nc2nc(OCC3CCCCC3)c3nc[nH]c3n2)cc1	75	41	56	16	–	–	2	1	–	34	64	23	66	15	36	5	99	73	100	69
O=C1NC(=O)/C(=C\c2ccc3nccnc3c2)S1	95	85	96	88	81	62	80	53	93	53	89	68	94	69	94	101	106	93	123	90
COc1cc2ncnc(N3CCN(C(=O)Nc4ccc(Oc5ccccc5)cc4)CC3)c2cc1OC	87	81	144	111	77	97	87	91	83	87	93	123	109	79	85	88	–	–	113	104
O=C1Nc2ccccc2/C1=C1/Nc2ccccc2/C1=N\OCCC(O)CO (centres undefined)	51	7	54	5	26	20	2	2	–	–	15	2	62	42	4	-3	111	107	47	10
O=Nc1c(-c2c(O)[nH]c3ccccc23)[nH]c2ccccc12	63	40	52	7	46	13	6	1	106	103	32	4	85	46	8	2	142	135	61	21
O=c1cc(-c2cccc3c2Sc2ccccc2S3)oc(N2CCOCC2)c1	113	78	106	82	114	69	103	96	93	93	95	90	103	94	99	109	110	112	104	116
